Among all 310,000 compounds or so, about 14,000 (4.5%) showed an effect of 50% or more. Effects have a minus sign here. The list comes from a sample in which strong results are over-represented; it also holds similar structures and randomly drawn compounds.
target: human ether-à-go-go-related gene (hERG) potassium channel (human, UniProt Q12809); assay: primary screen, population patch clamp on CHO cells stably expressing hERG; higher = less effect of the substance
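Also: peak tail current of the secondary pulse compared with the same well before compound.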

Chain of human ether-à-go-go-related gene (hERG) potassium channel (Q12809 whole entry, looked up): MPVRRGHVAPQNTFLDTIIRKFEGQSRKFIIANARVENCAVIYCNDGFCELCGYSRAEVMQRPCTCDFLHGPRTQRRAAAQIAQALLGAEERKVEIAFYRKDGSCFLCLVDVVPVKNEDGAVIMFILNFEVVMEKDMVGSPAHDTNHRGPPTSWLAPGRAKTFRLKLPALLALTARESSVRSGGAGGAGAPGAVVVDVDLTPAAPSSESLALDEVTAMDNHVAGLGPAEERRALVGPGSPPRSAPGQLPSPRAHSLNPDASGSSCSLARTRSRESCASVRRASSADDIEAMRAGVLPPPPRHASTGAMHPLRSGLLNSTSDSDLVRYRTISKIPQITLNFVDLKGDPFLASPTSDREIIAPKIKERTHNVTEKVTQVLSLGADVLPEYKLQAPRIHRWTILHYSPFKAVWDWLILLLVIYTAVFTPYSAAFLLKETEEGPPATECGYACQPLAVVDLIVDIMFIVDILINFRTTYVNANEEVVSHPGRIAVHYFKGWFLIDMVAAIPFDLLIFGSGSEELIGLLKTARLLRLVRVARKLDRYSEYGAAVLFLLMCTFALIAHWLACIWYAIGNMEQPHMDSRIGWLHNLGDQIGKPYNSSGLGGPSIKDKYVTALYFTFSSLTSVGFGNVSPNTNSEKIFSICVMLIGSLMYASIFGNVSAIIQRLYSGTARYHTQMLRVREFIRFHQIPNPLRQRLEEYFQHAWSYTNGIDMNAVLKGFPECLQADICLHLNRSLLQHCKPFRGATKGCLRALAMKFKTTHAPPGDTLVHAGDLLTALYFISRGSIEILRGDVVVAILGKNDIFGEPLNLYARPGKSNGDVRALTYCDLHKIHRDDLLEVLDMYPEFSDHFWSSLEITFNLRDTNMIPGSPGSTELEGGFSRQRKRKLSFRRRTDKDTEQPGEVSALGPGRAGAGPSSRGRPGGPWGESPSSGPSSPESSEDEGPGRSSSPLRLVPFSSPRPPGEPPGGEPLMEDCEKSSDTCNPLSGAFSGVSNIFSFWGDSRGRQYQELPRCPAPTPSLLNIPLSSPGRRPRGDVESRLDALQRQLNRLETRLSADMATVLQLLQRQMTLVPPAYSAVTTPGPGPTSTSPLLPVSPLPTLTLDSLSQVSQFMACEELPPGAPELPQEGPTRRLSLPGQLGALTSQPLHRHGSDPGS

| Compound | hERG current change (%, negative = inhibition) at 10uM [%] |
| --- | --- |
| CC(NC=O)c1nc2ccccc2n1CCc1ccccc1 (centres unmarked) | 5.34 |
| CCOc1ccc(-c2nnn(CC(=O)c3cc(OC)ccc3OC)n2)cc1 | -7.91 |
| Nc1c(C(=O)CCC(=O)O)oc2ccc(Cl)cc12 | -9.4 |
| COc1ccc(Cn2c(O)c(C=Nc3ccc(O)cc3)c3ccccc3c2=O)cc1 | 1.27 |
| CCC1(c2ccccc2)NC(=O)N(CC(=O)Nc2ccc(Cl)c(S(=O)(=O)N3CCCCC3)c2)C1=O (centres unmarked) | 12.4 |
| COc1ccc(C(CNc2nc(-c3cccnc3)nc3ccccc23)N(C)C)cc1 (centres unmarked) | -59.2 |
| Oc1ccc(-c2nc3ccccn3c2NCc2ccc3c(c2)OCO3)cc1 | -45.8 |
| O=[N+]([O-])c1cc(F)c(N2CCCCC2)cc1Br | -3.83 |
| CCN(CC)CCNc1nc(-c2ccc(OC(F)F)cc2)c(C)s1 | -77.8 |
| Cc1ccc(NC(=O)C(Cc2ccccc2)NC(=O)c2ccco2)cc1 (centres unmarked) | -3.13 |
| O=C(Nc1ccc2oc(=O)ccc2c1)c1cc([N+](=O)[O-])ccc1N1CCOCC1 | -41.8 |
| Nc1cc(C(=O)O)c(Oc2ccc(Cl)cc2Cl)cc1C(=O)O | 7.83 |
| CS(=O)(=O)O.CSc1ccc2c(c1)C(N1CCN(C)CC1)Cc1ccccc1S2 (centres unmarked) | -65.9 |
| COc1ccc(C)cc1NC(=O)c1cc2c(s1)CCC2 | -5.71 |
| Cc1ccn2c(CNCCCn3cccn3)c(C(=O)N3CCCCCC3)nc2c1 | -23.4 |
| Cc1ccc(NC(=S)NC2CC3CCCC(C2)N3Cc2ccco2)cc1 (centres unmarked) | -52.8 |
| COc1ccc(OC)c2sc(N(CCCN(C)C)C(=O)CCS(=O)(=O)c3ccccc3)nc12.Cl | -70.5 |
| O=C(/C=C/c1ccccc1Cl)N(Cc1ccc(Cl)cc1)C1CCS(=O)(=O)C1 (centres unmarked) | 1.48 |
| Cc1sc2nc(SCc3ccccc3)n(Cc3ccco3)c(=O)c2c1C | -2.09 |
| O=C(Nc1ccc(Cl)cn1)C1CCN(c2ncnc3c2nc2n3CCCCC2)CC1 | -38.8 |

| Compound | hERG current change (%, negative = inhibition) at 10uM [%] |
| --- | --- |
| CC1CCN(CC(O)Cn2c3ccccc3c3ccccc32)CC1 (centres unmarked) | -54 |
| Cc1ccc2c(c1)N(C(=O)CCC(=O)NCCCN1CCOCC1)CCO2 | 5.17 |
| Cc1cc(C)cc(OCC(=O)Nc2ccccc2N2CCCCC2)c1 | -0.491 |
| O=C(Nc1cc(C(=O)N2CCCC2)ccc1N1CCCC1)C1CC1 | -12.9 |
| Cc1ccc2nc(C)c3c(c2c1)N(c1ccccc1)CC3 | -74.6 |
| CCCN1C(=O)c2cc(C(=O)Nc3ccccc3CC)ccc2C1O (centres unmarked) | 2.3 |
| Cc1cc(Nc2ccc(F)cc2C)n2ncnc2n1 | -4.78 |
| O=C(Nc1ccc(F)cc1)C(c1ccccc1)N1CCN(CC(=O)N2CCCC2)CC1 (centres unmarked) | -65.3 |
| CCN(CC)S(=O)(=O)c1ccc(C(=O)OCC(=O)Nc2sc3c(c2C#N)CCCCC3)cc1 | 8.12 |
| CCN(CC)S(=O)(=O)c1cccc(C(=O)NCC(=O)OCC(=O)NCc2ccccc2)c1 | -7.41 |
| Cc1cccc(NC(=O)c2cc([N+](=O)[O-])ccc2N2CCCCC2)n1 | -35.1 |
| Br.c1ccc(CN2CCC(N=C3NN=C(c4ccc5c(c4)OCCO5)CS3)CC2)cc1 | -43.1 |
| CCOc1ccc(S(=O)(=O)N(CC)CC(=O)NCc2ccncc2)cc1 | -13.2 |
| O=C(NCc1cccc(F)c1)C1CCC(=O)N(CC2CCCCC2)C1 (centres unmarked) | -9.08 |
| Nc1cc(=O)[nH]c(SCC(=O)N2CCC(Cc3ccccc3)CC2)n1 | -2.88 |
| CCOc1cc2c(cc1OC)C(NC(=O)C(F)(F)F)CC2=O (centres unmarked) | -0.243 |
| CCC(=O)N1N=C(c2ccccc2)CC1c1ccccc1 (centres unmarked) | 2.71 |
| CCN(CC(=O)NCc1ccc(Cl)cc1)C(=O)CSc1ccc(F)cc1 | -71.1 |
| CSc1cccc(NC(=S)N(CCC(C)C)C2CCN(C(C)=O)CC2)c1 | -23.3 |
| NS(=O)(=O)c1cc(C(=O)NC2CCSc3ccccc32)ccc1Cl (centres unmarked) | 7.27 |

| Compound | hERG current change (%, negative = inhibition) at 10uM [%] |
| --- | --- |
| CCOC(=O)N1CCN(CC(=O)Nc2ccc([N+](=O)[O-])cc2C(=O)Nc2ccccc2F)CC1 | -50.7 |
| O=C(O)/C=C/c1cn(Cc2ccccc2)nc1-c1cccnc1 | 12 |
| CCS(=O)(=O)NCC(c1cccnc1)N1CCN(c2ccccc2F)CC1 (centres unmarked) | -3.19 |
| CCOc1cc(/C=N/n2c(COc3ccccc3)n[nH]c2=S)ccc1O | 24.4 |
| Cn1c(=O)c2c(ncn2CC(=O)Nc2ccc3c(c2)OCO3)n(C)c1=O | 3.43 |
| CCc1ccc(N2CCN(CCNC(=O)Nc3ccc(OC)cc3)CC2)cc1 | -29.9 |
| CN(C)Cc1cc2ccccc2c2c1COC2 | -0.493 |
| COc1cc(S(=O)(=O)N(Cc2ccccc2)Cc2ccccn2)ccc1-n1cnnn1 | 2.81 |
| O=C(CN1CCc2ccccc2C1)Nc1ccc(OC(F)(F)F)cc1 | -6.92 |
| CC1CN(C(=O)CS(=O)(=O)Cc2ccccc2)CC(C)O1 (centres unmarked) | 17.1 |
| COc1ccc2[nH]cc(C(=O)C(=O)N3CCCCC3)c2c1 | 5.35 |
| O=C(CCN1CCN(C/C=C/c2ccccc2)CC1)Nc1ccccc1F.O=C(O)C(=O)O | -75.1 |
| CSc1ncc(F)c(N(CCO)CCO)n1 | 10.5 |
| CN(C)S(=O)(=O)N(CC(=O)Nc1ccc2ccccc2c1)c1ccccc1 | 8.45 |
| CCn1c(SCC(=O)Nc2ccc(C)cc2)nc2nc3c(cc2c1=O)CCCC3 | -43.6 |
| CN(CC(=O)Nc1cccc(F)c1)C(=O)/C=C/c1ccc(Br)s1 | 13.2 |
| CCOc1ccc(NC(=O)c2ccc3[nH]c(=O)c(=O)[nH]c3c2)cc1 | 16.8 |
| Nc1ccc(C(=O)Nc2cccc(NC(=O)c3ccc(N)cc3)c2)cc1 | 17.7 |
| CCc1ccc(NC(=S)N(CCN2CCCCC2)Cc2ccco2)cc1 | -75.4 |

— PMC4336329 (PLoS ONE, 2015)
